Results from PubChem BioAssay.
For some assays here: Results with a measured potency or affinity are listed apart. Calls of active or inactive are those of the source. Unless noted, no rule for the calls is given here.

Assays:
[1] = antimalarial activity against Dd2 strain (AID 2302;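 active = growth inhibition above 50% at the single 2 µM test dose, taken to imply half-maximal potency below 2 µM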;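 also: 0% = DMSO untreated growth and 100% = chloroquine plus artemisinin killed control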); details: P. falciparum Dd2 in RBCs, LDH growth readout, 72 h; at 2 µM; active compounds read high
[2] = human hepatoma cell viability loss – ATP luminescence, cytotoxicity control for P. falciparum antimalarial project, primary screen (AID 2303;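 active = inhibition above 50%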;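 also: 0% = DMSO wells and 100% = digitonin-killed cells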); details: HepG2 viability, 24-48 h, at 10 µM, active compounds read high
[3] = target: L-lactate dehydrogenase (Plasmodium falciparum (isolate CDC / Honduras)) (UniProt Q27743); assay: PfLDH activity inhibition – cell lysate, 3D7 strain, counter-screen for P. falciparum growth inhibition project (AID 2304);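 also: 0% = vehicle and 100% = reference inhibitor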; details: P. falciparum 3D7 crude extract, LDH APAD/NBT absorbance; at 2 µM; active compounds read high
[4] = inhibition of 3D7 malaria parasite growth – strain 3D7 (AID 2306);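 also: 0% = DMSO wells and 100% = chloroquine plus artemisinin control wells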; details: P. falciparum 3D7 erythrocytic growth, LDH absorbance, 72 h; at 2 µM; active compounds read high
[5] = target: Calcium-dependent protein kinase 1 (Plasmodium falciparum (isolate 3D7)) (UniProt P62344); assay: PfCDPK1 kinase inhibitors, biochemical, TCAMS library (AID 1159585; cut-off not given, nearly all actives have IC50 up to about 0.98 µM;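 also: inhibitors leave more ATP so luminescence rises with inhibition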); details: recombinant PfCDPK1, Kinase-Glo ATP depletion luminescence
[6] = target: Plasmodium falciparum protein kinase 6 (PK6, PF3D7_1337100) (UniProt Q8IDW1); assay: PfPK6 kinase inhibitors, biochemical, TCAMS library (AID 1159586); details: recombinant PfPK6, Kinase-Glo ATP depletion luminescence
[7] = target: Protein kinase 7 (PK7), Plasmodium falciparum 3D7 (PF3D7_0213400) (UniProt Q7YTF7); assay: inhibition of Plasmodium PK7 catalytic activity – biochemical, TCAMS antimalarial set, Kinase-Glo luminescence (AID 1159587); details: recombinant PfPK7, Kinase-Glo ATP depletion luminescence
[8] = target: Calcium-dependent protein kinase 4 (Plasmodium falciparum (isolate 3D7)) (UniProt Q8IBS5); assay: PfCDPK4 kinase inhibitors, biochemical, TCAMS library (AID 1159588; cut-off not given, nearly all actives have IC50 up to about 0.91 µM); details: recombinant PfCDPK4, Kinase-Glo ATP depletion luminescence
Sequence of Calcium-dependent protein kinase 4 (Plasmodium falciparum (isolate 3D7)) (Q8IBS5 whole entry, looked up): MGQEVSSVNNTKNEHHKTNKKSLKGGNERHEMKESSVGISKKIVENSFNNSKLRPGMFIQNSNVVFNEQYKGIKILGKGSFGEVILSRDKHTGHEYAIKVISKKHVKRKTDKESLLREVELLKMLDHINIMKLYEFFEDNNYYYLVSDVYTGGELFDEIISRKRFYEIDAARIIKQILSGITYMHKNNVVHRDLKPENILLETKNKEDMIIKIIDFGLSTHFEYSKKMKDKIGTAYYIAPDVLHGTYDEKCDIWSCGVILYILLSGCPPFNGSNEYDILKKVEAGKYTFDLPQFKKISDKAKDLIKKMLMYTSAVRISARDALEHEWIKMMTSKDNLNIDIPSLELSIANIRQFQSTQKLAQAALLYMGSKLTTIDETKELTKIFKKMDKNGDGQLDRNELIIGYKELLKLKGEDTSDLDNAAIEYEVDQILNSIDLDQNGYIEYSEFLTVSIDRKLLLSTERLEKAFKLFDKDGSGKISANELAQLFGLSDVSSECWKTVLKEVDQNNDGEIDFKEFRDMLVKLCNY

Sequence of Plasmodium falciparum protein kinase 6 (PK6, PF3D7_1337100) (Q8IDW1 1-305): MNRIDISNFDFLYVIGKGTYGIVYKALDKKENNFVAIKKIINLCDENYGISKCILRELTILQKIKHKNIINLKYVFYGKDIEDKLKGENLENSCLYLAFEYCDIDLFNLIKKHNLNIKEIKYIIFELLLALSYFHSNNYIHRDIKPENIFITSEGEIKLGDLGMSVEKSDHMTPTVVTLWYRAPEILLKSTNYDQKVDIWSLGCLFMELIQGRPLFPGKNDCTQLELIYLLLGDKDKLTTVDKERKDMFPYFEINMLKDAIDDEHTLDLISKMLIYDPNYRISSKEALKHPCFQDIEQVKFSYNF
Sequence of Protein kinase 7 (PK7), Plasmodium falciparum 3D7 (PF3D7_0213400) (Q7YTF7 1-343): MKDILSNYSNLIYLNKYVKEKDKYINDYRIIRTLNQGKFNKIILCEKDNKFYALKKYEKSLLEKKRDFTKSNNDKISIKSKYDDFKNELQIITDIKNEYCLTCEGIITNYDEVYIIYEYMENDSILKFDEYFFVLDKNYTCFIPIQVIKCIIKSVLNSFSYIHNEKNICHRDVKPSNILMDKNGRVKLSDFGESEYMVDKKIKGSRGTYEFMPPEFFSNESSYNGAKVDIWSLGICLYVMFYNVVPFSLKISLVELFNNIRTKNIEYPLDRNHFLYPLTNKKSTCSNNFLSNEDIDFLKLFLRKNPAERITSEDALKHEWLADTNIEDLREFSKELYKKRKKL
Sequence of Calcium-dependent protein kinase 1 (Plasmodium falciparum (isolate 3D7)) (P62344 whole entry, looked up): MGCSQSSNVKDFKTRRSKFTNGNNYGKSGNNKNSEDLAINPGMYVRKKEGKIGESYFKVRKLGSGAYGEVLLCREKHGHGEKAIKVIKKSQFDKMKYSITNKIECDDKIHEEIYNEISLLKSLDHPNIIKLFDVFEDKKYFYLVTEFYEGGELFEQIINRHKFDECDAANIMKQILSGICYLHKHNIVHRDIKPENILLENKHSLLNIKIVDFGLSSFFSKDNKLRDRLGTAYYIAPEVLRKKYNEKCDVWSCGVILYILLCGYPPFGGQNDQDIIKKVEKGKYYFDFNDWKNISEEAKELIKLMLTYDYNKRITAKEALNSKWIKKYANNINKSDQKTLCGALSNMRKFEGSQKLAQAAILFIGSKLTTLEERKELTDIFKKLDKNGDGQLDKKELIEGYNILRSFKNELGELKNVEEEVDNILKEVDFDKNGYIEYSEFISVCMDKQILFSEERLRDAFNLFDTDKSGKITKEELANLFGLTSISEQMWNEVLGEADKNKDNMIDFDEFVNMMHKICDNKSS
Sequence of L-lactate dehydrogenase (Plasmodium falciparum (isolate CDC / Honduras)) (Q27743 whole entry, looked up): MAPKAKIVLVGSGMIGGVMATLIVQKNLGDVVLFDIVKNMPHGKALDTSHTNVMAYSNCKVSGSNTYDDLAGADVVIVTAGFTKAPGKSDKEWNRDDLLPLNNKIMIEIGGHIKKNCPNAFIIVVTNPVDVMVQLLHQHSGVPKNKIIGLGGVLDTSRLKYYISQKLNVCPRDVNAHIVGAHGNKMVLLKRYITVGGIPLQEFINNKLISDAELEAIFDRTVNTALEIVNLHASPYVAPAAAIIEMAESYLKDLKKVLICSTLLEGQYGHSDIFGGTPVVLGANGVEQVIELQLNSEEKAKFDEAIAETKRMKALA

Cc1cc(NCCC(=O)NCCOc2ccccc2)nc(Nc2ccccc2)n1
active: growth inhibition [1] 55% | growth inhibition [4] 94%
inactive: inhibition [2] 26% | inhibition [3] -1% | outcome [5] | outcome [6] | outcome [7] | outcome [8]

FC(F)(F)c1cccc(-c2cc(NCCCn3ccnc3)nc(-c3ccncc3)n2)c1
inactive: inhibition [3] 5% | outcome [5] | outcome [6] | outcome [7] | outcome [8]
active: growth inhibition [1] 100% | inhibition [2] 50% | growth inhibition [4] 101%

c1ccc(Oc2ccc(Nc3ccnc4cc(-c5ccc(CN6CCCCC6)o5)ccc34)cc2)nc1
inactive: inhibition [2] 18% | inhibition [3] -4% | outcome [5] | outcome [6] | outcome [7] | outcome [8]
active: growth inhibition [1] 100% | growth inhibition [4] 101%

O=C1C(c2ccccc2)=C(Nc2cccc([N+](=O)[O-])c2)c2ccccc21
inactive: inhibition [2] -3% | inhibition [3] 1% | outcome [5] | outcome [6] | outcome [7] | outcome [8]
active: growth inhibition [1] 88% | growth inhibition [4] 88%

CCCNc1nc(NCc2c(C)cccc2C)nc(NC(C)(C)C)n1
inactive: inhibition [2] 15% | inhibition [3] 2% | outcome [5] | outcome [6] | outcome [7] | outcome [8]
active: growth inhibition [1] 89% | growth inhibition [4] 91%

COc1nc2c(CCN3CC[C@H](NCc4ccc5c(c4)NC(=O)CO5)[C@H](O)C3)c(Cl)cnc2cc1F
inactive: growth inhibition [1] 22% | inhibition [2] 21% | inhibition [3] -3% | outcome [5] | outcome [6] | outcome [7] | outcome [8]
active: growth inhibition [4] 90%

COc1cccc(OC2CCN(C(=O)c3cc(C(C)(C)C)nn3Cc3ccccc3)CC2)c1
inactive: inhibition [2] 3% | inhibition [3] 3% | outcome [5] | outcome [6] | outcome [7] | outcome [8]
active: growth inhibition [1] 98% | growth inhibition [4] 102%

CCOc1ccccc1CCNC(C)Cc1ccc(C(=O)Nc2ccc(CC(C)NCCc3cccc(Cl)c3)cc2)cc1 (stereo unspecified)
inactive: inhibition [3] -3% | outcome [5] | outcome [6] | outcome [7] | outcome [8]
active: growth inhibition [1] 59% | inhibition [2] 100% | growth inhibition [4] 97%

CN(C)C(C)(C)CN(Cc1ccc(-c2ccc(C(F)(F)F)cc2)cc1)C(=O)Cn1c(CCc2cccc(F)c2F)nc(=O)c2ccccc21
inactive: inhibition [3] -3% | outcome [5] | outcome [6] | outcome [7] | outcome [8]
active: growth inhibition [1] 67% | inhibition [2] 64% | growth inhibition [4] 95%

CC(C)(C)c1ccc(N2C(N)=NC(N)=NC2(C)C)cc1Cl
active: inhibition [2] 51% | growth inhibition [4] 94%
inactive: growth inhibition [1] 3% | inhibition [3] -5% | outcome [5] | outcome [6] | outcome [7] | outcome [8]

Cc1cccc(OCC2CCN(c3ncc(C(=O)NC4CC4)cc3Cl)CC2)c1
inactive: inhibition [2] -4% | inhibition [3] -2% | outcome [5] | outcome [6] | outcome [7] | outcome [8]
active: growth inhibition [1] 78% | growth inhibition [4] 90%

CNC(=O)c1cnc(Nc2ccc(OCC(O)CN(C)C)cc2)nc1Nc1cccc(Br)c1 (stereo unspecified)
inactive: inhibition [3] -5% | outcome [5] | outcome [6] | outcome [7] | outcome [8]
active: growth inhibition [1] 100% | inhibition [2] 68% | growth inhibition [4] 102%

O=C(NC1CC1)c1ccc(N2CCC(COc3cccc(F)c3)CC2)nc1
active: growth inhibition [1] 88% | growth inhibition [4] 89%
inactive: inhibition [2] 0% | inhibition [3] 4% | outcome [5] | outcome [6] | outcome [7] | outcome [8]

O=C(Nc1ccc(-c2ccc(-c3nc4ccccc4[nH]3)s2)cc1)c1ccncc1
inactive: inhibition [2] 21% | inhibition [3] -5% | outcome [5] | outcome [6] | outcome [7] | outcome [8]
active: growth inhibition [1] 95% | growth inhibition [4] 94%

Cc1cccc2[nH]c(-c3ccc(-c4ccc(NC(=O)Nc5ccsc5)cc4)cc3)nc12
active: growth inhibition [1] 70% | growth inhibition [4] 101%
inactive: inhibition [2] 49% | inhibition [3] 5% | outcome [5] | outcome [6] | outcome [7] | outcome [8]

CCCCCCCNc1cc(C)nc2ccc(OC)cc12
inactive: inhibition [2] 30% | inhibition [3] -2% | outcome [5] | outcome [6] | outcome [7] | outcome [8]
active: growth inhibition [1] 100% | growth inhibition [4] 101%

O=C(Nc1ccc(N2CCCCC2)c(Cl)c1)c1ccc(Br)o1
inactive: inhibition [2] -8% | inhibition [3] -1% | outcome [5] | outcome [6] | outcome [7] | outcome [8]
active: growth inhibition [1] 94% | growth inhibition [4] 94%

CCN(CC)c1nc(Nc2cc(C)ccc2C)nc(Nc2ccccc2O)n1
active: growth inhibition [1] 99% | growth inhibition [4] 101%
inactive: inhibition [2] -9% | inhibition [3] 2% | outcome [5] | outcome [6] | outcome [7] | outcome [8]

O=C(Nc1ccc2c(c1)CCC2)c1cccc(CN2CCCN(Cc3cccc(O)c3)CC2)c1
active: growth inhibition [4] 91%
inactive: growth inhibition [1] 20% | inhibition [2] 10% | inhibition [3] 0% | outcome [5] | outcome [6] | outcome [7] | outcome [8]

OCC1CCN(Cc2ccc(-c3ccc(-c4nc5ccc(C(F)(F)F)cc5[nH]4)s3)cc2)CC1
inactive: inhibition [2] 35% | inhibition [3] -2% | outcome [5] | outcome [6] | outcome [7] | outcome [8]
active: growth inhibition [1] 90% | growth inhibition [4] 102%

COc1cc(F)c2ncc(Cl)c(C(O)CN3CCC(NC(=O)c4ccc5c(n4)NC(=O)CO5)CC3)c2c1 (stereo unspecified)
active: growth inhibition [1] 100% | growth inhibition [4] 102%
inactive: inhibition [2] 22% | inhibition [3] -1% | outcome [5] | outcome [6] | outcome [7] | outcome [8]

COc1ccccc1NC(=S)N/N=C/c1ccc(O)cc1O
inactive: inhibition [2] 35% | inhibition [3] -5% | outcome [5] | outcome [6] | outcome [7] | outcome [8]
active: growth inhibition [1] 80% | growth inhibition [4] 89%

Cc1ccc(NC(=O)c2c(C)noc2-c2snnc2C)cc1
active: growth inhibition [1] 71% | growth inhibition [4] 92%
inactive: inhibition [2] 1% | inhibition [3] 3% | outcome [5] | outcome [6] | outcome [7] | outcome [8]

O=C(/C=C/c1ccc(Cl)c(Cl)c1)N1CCC(CNCc2cccc3cc[nH]c23)CC1
inactive: growth inhibition [1] 14% | inhibition [2] 1% | inhibition [3] -2% | outcome [5] | outcome [6] | outcome [7] | outcome [8]
active: growth inhibition [4] 85%

O=C(Nc1ccc([N+](=O)[O-])cc1Cl)c1cc(Br)cc(Cc2ccccc2)c1O
inactive: inhibition [3] -1% | outcome [5] | outcome [6] | outcome [7] | outcome [8]
active: growth inhibition [1] 96% | inhibition [2] 75% | growth inhibition [4] 84%

O=S(=O)(NCCN1CCCC1)c1ccc(-c2ccc(CNCc3ccsc3)cc2)cc1F
active: growth inhibition [4] 96%
inactive: growth inhibition [1] 40% | inhibition [2] 27% | inhibition [3] 0% | outcome [5] | outcome [6] | outcome [7] | outcome [8]

CC(=O)Nc1ncc(C(=O)Nc2ccc(-c3cccc(-c4nc5ccc(F)cc5[nH]4)c3)cc2)s1
active: growth inhibition [1] 85% | growth inhibition [4] 102%
inactive: inhibition [2] 47% | inhibition [3] -3% | outcome [5] | outcome [6] | outcome [7] | outcome [8]

O=C(OCc1ccccn1)c1nc2ccccc2[nH]1
active: growth inhibition [1] 97% | inhibition [2] 63% | growth inhibition [4] 92%
inactive: inhibition [3] -2% | outcome [5] | outcome [6] | outcome [7] | outcome [8]

Cc1cccc(C(=O)NC(NC(=S)Nc2ccc([N+](=O)[O-])cc2)C(Cl)(Cl)Cl)c1 (stereo unspecified)
active: growth inhibition [1] 66% | growth inhibition [4] 96%
inactive: inhibition [2] 14% | inhibition [3] -2% | outcome [5] | outcome [6] | outcome [7] | outcome [8]

COc1ccc(NC(=O)c2csc(-c3cc(NC(=O)c4ccnc(N5CCCC5)c4)ccc3C)c2)cc1N1CCN(C)CC1
active: growth inhibition [1] 80% | growth inhibition [4] 100%
inactive: inhibition [2] 4% | inhibition [3] 1% | outcome [5] | outcome [6] | outcome [7] | outcome [8]

CCOc1ccccc1C1CCN(CCCCNC(=O)c2ccc(NC(=O)c3ccc(Cl)cc3)cc2)CC1
inactive: growth inhibition [1] 27% | inhibition [2] 13% | inhibition [3] 1% | outcome [5] | outcome [6] | outcome [7] | outcome [8]
active: growth inhibition [4] 95%

CC[C@H]1CN(CCCn2c3ccccc3c3ccccc32)[C@@H](CC)CN1
inactive: growth inhibition [1] -3% | inhibition [3] -6% | outcome [5] | outcome [6] | outcome [7] | outcome [8]
active: inhibition [2] 69% | growth inhibition [4] 89%

O=C(CNc1ccc(Cl)c(S(=O)(=O)N2CCCC2)c1)Nc1ccc(Br)cc1F
inactive: inhibition [2] 18% | inhibition [3] 4% | outcome [5] | outcome [6] | outcome [7] | outcome [8]
active: growth inhibition [1] 97% | growth inhibition [4] 99%

CS(=O)(=O)NCCCNCc1cccc(-c2ccc(-c3nc4ccccc4[nH]3)s2)c1
inactive: growth inhibition [1] -1% | inhibition [2] 24% | inhibition [3] 6% | outcome [5] | outcome [6] | outcome [7] | outcome [8]
active: growth inhibition [4] 90%

CCCCNCc1ccc(-c2nc(CN(C(=O)Nc3cc([N+](=O)[O-])ccc3F)C3Cc4ccccc4C3)cs2)cc1
inactive: growth inhibition [1] 13% | inhibition [2] 15% | inhibition [3] -2% | outcome [5] | outcome [6] | outcome [7] | outcome [8]
active: growth inhibition [4] 87%

CC(C)N(Cc1ccccc1)C(=O)CN1C(=O)COc2ccc(S(=O)(=O)N3CCCCCC3)cc21
active: growth inhibition [1] 99% | growth inhibition [4] 99%
inactive: inhibition [2] -11% | inhibition [3] -3% | outcome [5] | outcome [6] | outcome [7] | outcome [8]

Cc1cc(N(CCO)CCCN2CCCCC2)nc(Nc2ccc(Cl)cc2)n1
active: growth inhibition [4] 100%
inactive: growth inhibition [1] 18% | inhibition [2] 12% | inhibition [3] -9% | outcome [5] | outcome [6] | outcome [7] | outcome [8]
